Test results taken from PubChem BioAssay AID488969 (Vanderbilt High Throughput Screening Facility, 2010).
In all, about 110,000 compounds were measured (“z-score”: median about -0.1, highest 2% from about 2 on). Only a selection was taken, and the highest values are over-represented in it overall. Activity calls are given as the source filed them.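 How the source made its calls: active means z-score in the third read window above 3 or below -3; inactive means the rest.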

Molecular target: Metabotropic glutamate receptor 8 (Rattus norvegicus) (UniProt P70579)
Assay: rat mGluR8 modulators via GIRK flux, primary screen, cell-based, thallium flux, HTS (AID 488969)
Settings: HEK293 rat mGluR8, GIRK (G protein-gated inwardly rectifying potassium channel) thallium flux, FluoZin2; at 10 µM; stronger effect = higher value; submaximal glutamate (EC20) added with thallium

Sequence of Metabotropic glutamate receptor 8 (Rattus norvegicus) (P70579 whole entry, looked up): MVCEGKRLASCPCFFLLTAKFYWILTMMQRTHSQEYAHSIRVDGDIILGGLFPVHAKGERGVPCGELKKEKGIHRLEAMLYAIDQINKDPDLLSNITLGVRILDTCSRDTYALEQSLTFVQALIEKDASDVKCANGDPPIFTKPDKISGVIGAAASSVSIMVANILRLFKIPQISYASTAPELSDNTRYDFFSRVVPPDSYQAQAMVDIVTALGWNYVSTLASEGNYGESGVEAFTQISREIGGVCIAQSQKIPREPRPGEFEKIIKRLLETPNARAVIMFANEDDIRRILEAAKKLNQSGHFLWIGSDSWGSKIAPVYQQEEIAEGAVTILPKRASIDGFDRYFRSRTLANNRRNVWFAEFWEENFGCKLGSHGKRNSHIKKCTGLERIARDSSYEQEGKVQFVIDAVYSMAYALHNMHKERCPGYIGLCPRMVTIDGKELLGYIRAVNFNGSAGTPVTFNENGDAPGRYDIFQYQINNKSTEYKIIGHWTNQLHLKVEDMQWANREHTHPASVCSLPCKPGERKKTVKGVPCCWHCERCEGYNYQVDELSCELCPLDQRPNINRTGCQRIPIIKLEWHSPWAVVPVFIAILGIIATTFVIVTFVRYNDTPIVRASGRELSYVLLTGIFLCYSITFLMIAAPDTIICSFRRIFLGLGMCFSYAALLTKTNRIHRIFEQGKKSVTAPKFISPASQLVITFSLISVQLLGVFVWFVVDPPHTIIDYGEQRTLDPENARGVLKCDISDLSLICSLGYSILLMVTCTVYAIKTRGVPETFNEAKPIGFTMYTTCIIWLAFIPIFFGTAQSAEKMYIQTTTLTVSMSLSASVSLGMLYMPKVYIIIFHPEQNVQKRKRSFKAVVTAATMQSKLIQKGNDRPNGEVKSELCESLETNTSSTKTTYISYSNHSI

| Compound | z-score |
| --- | --- |
| Cc1ccccc1NC(=S)NCc1cccn1C | -0.488 |
| CCc1cc(-c2n[nH]c(=S)n2-c2cccc(C)c2)cs1 | 0.65 |
| O=C(NCCCN1CCOCC1)c1ccc(CS(=O)(=O)c2ccc(Br)cc2)o1 | -0.0398 |
| Cc1sc2ncnc(SCC(=O)NC(=O)NCc3ccco3)c2c1C | 2.66 |
| Cc1ccc(OCC(=O)Nc2ccc(S(=O)(=O)Nc3onc(C)c3C)cc2)cc1 | 0.0571 |
| NC(=S)NNC(=O)Nc1ccc(Cl)c(Cl)c1 | 0.243 |
| Cc1nnc(NC(=O)Cc2cccs2)s1 | 2.4 |
| O=Cc1ccc(OC(=O)c2cc(Cl)nc3ccccc23)cc1 | -0.764 |
| Cc1nc2ccc(NS(=O)(=O)c3ccc4c(c3)OCCO4)cc2s1 | 3.48 (active) |
| Cc1ccc(C)n1-c1ccc(C(=O)O)cc1 | -1.12 |
| N#C/C(=C/c1cn(-c2ccccc2)nc1-c1cccc(S(=O)(=O)N2CCOCC2)c1)C(=O)NCc1ccco1 | -0.112 |
| COC(=O)c1[nH]c2ccc(C)cc2c1NC(=O)CCN1CCN(Cc2ccc3c(c2)OCO3)CC1 | 9.23 (active) |
| CCSC(=O)NC12CC3CC(CC(C3)C1)C2 | -0.316 |
| O=C(Nc1ccc2oc(-c3cccnc3)nc2c1)c1ccco1 | -0.851 |
| Cc1ccc(/C=C/C(=O)N2CCN(c3cccc(C(F)(F)F)c3)CC2)cc1 | -0.0624 |
| COc1ccc(-n2c(=O)[nH]cc(C(=O)Nc3ccc(NC(C)=O)cc3)c2=O)cc1 | 9.34 (active) |
| CC(=O)c1cc(OC(=O)N2CCOCC2)ccc1OC(=O)N1CCOCC1 | -0.376 |
| CCOC(=O)c1[nH]cnc1C(=O)NC1CCCCC1 | -0.225 |
| COCC(=O)Nc1sc2c(c1C(=O)OC)CCC(C)C2 (stereo not drawn) | -0.444 |
| CCc1cc2cc(C(=O)Nc3ccc(F)cc3)sc2s1 | -0.0494 |

| Compound | z-score |
| --- | --- |
| O=C(O)c1ccc(CNCc2c(Cl)cccc2Cl)cc1 | 0.0291 |
| Cc1cnc(C(=O)Nc2cc(S(=O)(=O)N3CCOCC3)ccc2N2CCN(C)CC2)cn1 | 0.0173 |
| CCN(CC)CCNC(=O)c1c(C)oc2cc(Br)c(OC)cc12 | -0.44 |
| COc1ccc(NCC(=O)Nc2ccccc2C#N)cc1Cl | -0.204 |
| COC(=O)c1ccc(COC(=O)c2ccc(CS(=O)(=O)c3ccc(C)cc3)cc2)cc1 | -0.331 |
| Cc1ccc(C(=O)CSc2nnc(-c3ccccc3)o2)cc1 | 0.068 |
| Cc1ccc(-c2cn(-c3ccccc3)c(SCC(N)=O)n2)cc1C | -1.06 |
| Cc1ccc(OCCNC(=O)/C=C/c2ccccc2)cc1C | -0.203 |
| CCOC(=O)C1CCN(C(=O)COc2ccc(Cl)cc2Cl)CC1 | -0.471 |
| COc1ccc(-c2nc3c(c(=O)c4ccccc4n3C)c(=O)n2Cc2ccccc2)cc1 | -0.433 |
| CCOC(=O)c1csc(NC(=O)CSc2nnnn2-c2ccc(OC)cc2)n1 | 0.0329 |
| CCCCn1nnc(NC(=O)COc2cc(C)ccc2C(C)C)n1 | 1.04 |
| O=C1c2ccccc2-c2cccc(NS(=O)(=O)c3ccc(C(F)(F)F)cc3)c21 | 2.66 |
| CCOc1ccc2nc(NC(=O)C3CCCN(S(=O)(=O)c4cccs4)C3)sc2c1 (stereo not drawn) | 0.284 |
| CN1CCN(C(=O)c2ccc(-c3nn(C)c(=O)c4ccccc34)cc2)CC1 | -0.877 |
| CCOc1ccccc1NC(=O)c1cccc(NC(=O)c2ccco2)c1 | -0.729 |
| COC(=O)Nc1nc(C)c(C(=O)N(C)C)s1 | 4.58 (active) |
| COCCCNC(=O)C1CCCCN1S(=O)(=O)c1ccc(F)cc1 (stereo not drawn) | 0.633 |
| Cc1cccc2c(=O)cc(C)n(CC(=O)N3CCCCC3)c12 | 3.39 (active) |
| Cn1c(NC(=O)c2ccco2)cc(=O)n(C)c1=O | -0.188 |

| Compound | z-score |
| --- | --- |
| FC(F)(F)c1ccc(Cl)c(NC(=S)N/N=C/c2ccccc2C(F)(F)F)c1 | 1.14 |
| CCCOc1ccc(C(=O)N2CCN(c3ccc(N)cc3Cl)CC2)cc1 | -0.235 |
| O=S(=O)(Nc1cccnc1)c1cc(Cl)ccc1Cl | -0.00571 |
| Cn1cc(Cl)c(C(=O)Nc2nc3ccc(Cl)cc3s2)n1 | 0.119 |
| Cc1ccc(C(=O)Nc2cnc3ccccn3c2=O)cc1 | 4.27 (active) |
| CCOc1ccc(C(F)(F)F)cc1NC(=O)c1ccc(OC)c([N+](=O)[O-])c1 | 0.372 |
| O=S(=O)(NCc1ccccc1)c1ccc(Cl)c(S(=O)(=O)NCc2ccccc2)c1 | 0.165 |
| Cc1sc2nc(C)n(/N=C/c3ccc(O)cc3)c(=O)c2c1C | -0.305 |
| Clc1ccc(C2=Nn3c(nnc3-c3cccs3)SC2)cc1 | -0.153 |
| c1coc(CN(Cc2ccco2)c2ncnc3c2oc2ccccc23)c1 | -2.18 |
| Cn1c(C(=O)NCCCN2CCCCCC2)cc2c(=O)n(C)c3ccccc3c21 | 2.52 |
| CC(=O)NCCn1c(SCC(=O)NCC2CCCO2)nc2ccccc2c1=O (stereo not drawn) | 0.564 |
| CN(c1ccc(OCC(=O)OCC(=O)Nc2ccc(F)cc2)cc1)S(=O)(=O)c1ccc(Cl)cc1 | -0.231 |
| O=C(Nc1nnc(C(F)(F)F)s1)C1COc2ccccc2O1 (stereo not drawn) | -0.109 |
| CCc1ccccc1N(CC)C(=O)CCc1nc(-c2ccc(C)cc2)no1 | -0.0345 |
| CCCCN(CC)CCCNC(=O)c1cc2c(=O)n(C)c3ccccc3c2n1C | 2.54 |
| CCOc1ccc2[nH]cc(C(=O)N3CCN(C4CCCCC4)CC3)c(=O)c2c1 | -0.123 |
| Nc1nc(CSC(=S)N2CCOCC2)nc(Nc2ccc(F)cc2)n1 | -0.0752 |
